These results are taken from PubChem BioAssay (EPA / NIEHS).

Records with an inconclusive call do not appear. Active and inactive are the calls of the source. The calls were made as follows, unless noted: active = hit-call score of the fitted dose curve at least 0.9, where 1 is the maximum; inconclusive = response in the unintended direction; inactive = score below 0.9.

For orientation: AC50 means the midpoint of the concentration-response curve, whichever way the signal moves.

Sequence of Nuclear receptor subfamily 1 group I member 2 (Homo sapiens) (O75469 whole entry, looked up): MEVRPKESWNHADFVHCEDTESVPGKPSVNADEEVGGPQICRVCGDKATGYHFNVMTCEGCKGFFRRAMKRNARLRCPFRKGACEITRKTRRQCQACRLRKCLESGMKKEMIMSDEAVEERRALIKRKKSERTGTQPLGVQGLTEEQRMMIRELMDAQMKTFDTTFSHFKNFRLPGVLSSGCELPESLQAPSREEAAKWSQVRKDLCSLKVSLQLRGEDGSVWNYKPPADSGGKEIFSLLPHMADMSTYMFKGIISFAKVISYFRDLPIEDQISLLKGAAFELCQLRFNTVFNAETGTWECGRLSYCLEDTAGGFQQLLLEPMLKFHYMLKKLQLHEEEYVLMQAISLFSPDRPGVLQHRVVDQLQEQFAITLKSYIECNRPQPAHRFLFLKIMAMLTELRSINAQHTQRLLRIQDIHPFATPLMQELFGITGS
Sequence of Peroxisome proliferator-activated receptor gamma (Homo sapiens) (P37231 whole entry, looked up): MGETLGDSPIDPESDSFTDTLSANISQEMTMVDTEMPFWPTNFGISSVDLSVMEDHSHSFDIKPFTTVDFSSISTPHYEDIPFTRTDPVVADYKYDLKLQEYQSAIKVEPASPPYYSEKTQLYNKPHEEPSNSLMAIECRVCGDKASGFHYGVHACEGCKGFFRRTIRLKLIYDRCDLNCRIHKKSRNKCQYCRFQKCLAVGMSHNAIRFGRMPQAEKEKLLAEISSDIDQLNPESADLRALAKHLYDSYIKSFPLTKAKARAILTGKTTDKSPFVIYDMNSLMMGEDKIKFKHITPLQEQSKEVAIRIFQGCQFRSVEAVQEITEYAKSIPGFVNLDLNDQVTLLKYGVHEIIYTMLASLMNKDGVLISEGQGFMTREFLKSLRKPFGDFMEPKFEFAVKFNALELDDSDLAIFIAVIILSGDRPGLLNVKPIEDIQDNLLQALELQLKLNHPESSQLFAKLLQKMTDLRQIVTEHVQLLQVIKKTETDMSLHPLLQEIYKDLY

The target in one assay is Retinoic acid receptor alpha (Homo sapiens) (UniProt P10276). Briefly: ATG_RARa_TRANS: Attagene TRANS-FACTORIAL HepG2 Assay for human Retinoic Acid Receptor alpha (RARa) (AID 2283005).
Sequence of Retinoic acid receptor alpha (Homo sapiens) (P10276 whole entry, looked up): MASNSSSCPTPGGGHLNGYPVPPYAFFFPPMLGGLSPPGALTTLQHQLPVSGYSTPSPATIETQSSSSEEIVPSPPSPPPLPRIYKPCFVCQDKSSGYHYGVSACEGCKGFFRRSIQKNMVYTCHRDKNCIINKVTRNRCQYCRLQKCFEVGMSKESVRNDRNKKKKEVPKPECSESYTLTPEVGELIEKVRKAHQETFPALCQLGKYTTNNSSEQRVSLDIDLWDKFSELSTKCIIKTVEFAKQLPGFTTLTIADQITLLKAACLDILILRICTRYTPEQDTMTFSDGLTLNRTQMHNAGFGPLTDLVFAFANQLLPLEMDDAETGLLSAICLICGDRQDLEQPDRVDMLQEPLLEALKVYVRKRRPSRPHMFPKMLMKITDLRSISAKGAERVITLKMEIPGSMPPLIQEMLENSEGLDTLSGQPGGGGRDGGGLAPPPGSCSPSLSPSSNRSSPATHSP
Conditions: not given
An outline of the steps: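 Reporter transcripts, measured by RT-PCR with fluorescent labeling and capillary electrophoresis after 24 h dosing, reflect activity of an exogenous human RARa–GAL4 fusion in transiently transfected HepG2. Fitted for increase relative to DMSO.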
As to `C[C@]12CC[C@H](O)CC1=CC[C@@H]1[C@@H]2CC[C@]2(C)C(=O)CC[C@@H]12`, the outcome was inactive.
As for `C=C(C)C#N`, the compound was classed as inactive.
As for `O=C(O)Cc1ccccc1`, the result was inactive.
The same measure, in the same setting: for `CCOP(=S)(OCC)Oc1ccc(S(C)=O)cc1` (stereo not drawn) the value was “inactive”; for `CN(C)P(=O)(N(C)C)N(C)C`, “inactive”; for `O=C(Cc1ccccc1)c1ccccc1`, “inactive”.
Same read-out and setting: in the case of `NC(=S)Nc1ccccc1` it was “inactive”; in that of `ClC1=C(Cl)[C@]2(Cl)[C@@H]3[C@@H](Cl)[C@@H](Cl)C[C@@H]3[C@@]1(Cl)C2(Cl)Cl`, “inactive”; in that of `C1CCC(NC2CCCCC2)CC1`, “inactive”.
In the case of `ClCC(Cl)CCl`, the outcome was inactive.
As for `CCOP(OCC)OCC`, the compound was called inactive.

Read-out in another assay: not listed separately
Briefly: BSK_3C_Proliferation: Cell Proliferation Assessment in the BioMAP Diversity Plus: 3C Assay (AID 2283006; active = hit-call score of the fitted dose curve at least 0.9, where 1 is the maximum; inactive = score below 0.9;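 as to AC50: potency may reflect either rise or fall in cell number versus DMSO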). To be noted: primary human endothelial cells (HUVEC). An outline of the steps:
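Cells (human umbilical vein endothelial, sub-confluent) receive test chemical; after 48 h they are fixed in 10% trichloroacetic acid, stained with 0.1% SRB and read at 560 nm. Activity is referenced to DMSO, fitting increases and decreases.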
Consider `CC(=O)OC(c1ccccc1)C(Cl)(Cl)Cl` (stereo not drawn), for which the outcome was inactive.
As to `ClC1=C(Cl)[C@]2(Cl)[C@H]3[C@H]([C@H]4C=C[C@H]3C4)[C@@]1(Cl)C2(Cl)Cl`, the AC50 was 20 µM (active).
Regarding `CCOP(=S)(OCC)Oc1ccc(S(C)=O)cc1` (stereo not drawn), the outcome was inactive.
Consider `CCCCCCCCC(=O)NCc1ccc(O)c(OC)c1`, for which the AC50 was 13.6 µM (active).
Turning to `ClC1(Cl)C2(Cl)C3(Cl)C4(Cl)C(Cl)(Cl)C5(Cl)C3(Cl)C1(Cl)C5(Cl)C24Cl` (stereo not drawn), the result was inactive.
Regarding `Nc1cccc2ccccc12`, the AC50 was 7.58 µM (active).
In the case of `CC(=O)C(Cl)C(=O)N(C)C` (stereo not drawn), the AC50 was 20 µM (active).
On to `ClC(Cl)=C(Cl)C(Cl)=C(Cl)Cl`, for which the AC50 was 14.3 µM (active).
Turning to `CCC(=O)C(CC(C)N(C)C)(c1ccccc1)c1ccccc1` (stereo not drawn), the outcome was inactive.
The same measure, in the same setting: in the case of `COC(=O)Cc1ccccc1` it was “inactive”.
For the compound `Oc1cccc2cccnc12`, the AC50 was 4.78 µM (active).
On to `O=S(=O)(c1ccc(Cl)cc1)c1ccc(Cl)cc1`, for which the result was inactive.
Still for that read-out and setting: in the case of `CC1(C)Cc2cccc(O)c2O1` it was “inactive”.
Same read-out and setting: in the case of `NC(=S)Nc1ccccc1` it was “inactive”.
In the case of `Nc1ccc(-c2ccc(N)c(Cl)c2)cc1Cl`, the AC50 was 1.84 µM (active).
Still for that read-out and setting: for `COP(=S)(OC)Oc1ccc(Sc2ccc(OP(=S)(OC)OC)cc2)cc1` the value was 15.7 µM (active).
As for `ClCC(Cl)CCl`, the result was inactive.

A further assay concerns the target Peroxisome proliferator-activated receptor gamma (Homo sapiens) (UniProt P37231). Briefly: ATG_PPARg_TRANS: Attagene TRANS-FACTORIAL HepG2 Assay for human Peroxisome Proliferator-activated Receptor-gamma (PPARg) (AID 2283007).
Conditions: not given
The method in brief:
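Chimeric NR-Gal4 transactivation is measured in transiently transfected HepG2 cells by reporter mRNA induction at 24 h. Detection uses RT-PCR with fluorescent labelling and capillary electrophoresis; DMSO defines baseline.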
On to `C[C@]12CC[C@H](O)CC1=CC[C@@H]1[C@@H]2CC[C@]2(C)C(=O)CC[C@@H]12`, for which the result was inactive.
For `ClC1=C(Cl)[C@]2(Cl)[C@H]3[C@H]([C@H]4C=C[C@H]3C4)[C@@]1(Cl)C2(Cl)Cl`, the AC50 was 64 µM (active).
`CCOP(=S)(OCC)Oc1ccc(S(C)=O)cc1` (stereo not drawn): the outcome was inactive.
Turning to `CC(C)(c1ccc(OCC2CO2)cc1)c1ccc(OCC2CO2)cc1` (stereo not drawn), the call was inactive.
Consider `COc1ccc(C=O)cc1OC`, for which the result was inactive.
On the same count and under the same terms, in the case of `CCc1ccccc1N` it was “inactive”.
`Nc1cccc2ccccc12`: the result was inactive.
In the case of `O=CC=O`, the compound was called inactive.
On the same count and under the same terms, for `CC(=O)C(Cl)C(=O)N(C)C` (stereo not drawn) the value was “inactive”; for `Cl/C=C\C[N+]12CN3CN(CN(C3)C1)C2`, “inactive”.
On the same count and under the same terms, in the case of `CCCCOCCOC(C)=O` it was “inactive”; in that of `CCC(=O)C(CC(C)N(C)C)(c1ccccc1)c1ccccc1` (stereo not drawn), “inactive”; in that of `C=CCc1ccc(OC)cc1`, “inactive”.
On to `Fc1ccc(C2(Cn3cncn3)OC2c2ccccc2Cl)cc1` (stereo not drawn), for which the result was inactive.
For the compound `Oc1cccc2cccnc12`, the compound was called inactive.
As to `CC1(C)CCC(Cc2ccc(Cl)cc2)C1(O)Cn1cncn1` (stereo not drawn), the result was inactive.
On to `Nc1ccc(-c2ccc(N)c(Cl)c2)cc1Cl`, for which the AC50 is 11.9 µM (active).
As to `C1CCC(NC2CCCCC2)CC1`, the result was inactive.
With `COP(=S)(OC)Oc1ccc(Sc2ccc(OP(=S)(OC)OC)cc2)cc1`, the AC50 is 13.7 µM (active).

A further assay addresses Nuclear receptor subfamily 1 group I member 2 (Homo sapiens) (UniProt O75469). Briefly: ATG_PXR_TRANS: Attagene TRANS-FACTORIAL HepG2 Assay for human Pregnane X Receptor (PXR) (AID 2283008).
Conditions: not given
The method in brief: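 Multiplexed TRANS reporter panel in HepG2; this component tracks PXR-Gal4-driven reporter mRNA after 24 h dosing, measured by RT-PCR with capillary electrophoresis fluorescence, fitted against DMSO.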
For `C[C@]12CC[C@H](O)CC1=CC[C@@H]1[C@@H]2CC[C@]2(C)C(=O)CC[C@@H]12`, the AC50 is 27.5 µM (active).
Same read-out and setting: for `CC(=O)OC(c1ccccc1)C(Cl)(Cl)Cl` (stereo not drawn) the value was 59 µM (active); for `ClC1=C(Cl)[C@]2(Cl)[C@H]3[C@H]([C@H]4C=C[C@H]3C4)[C@@]1(Cl)C2(Cl)Cl`, 0.794 µM (active).
As for `COc1cccc(C=O)c1`, the compound was called inactive.
On the same count and under the same terms, in the case of `O=C(O)Cc1ccccc1` it was “inactive”.
`CCOP(=S)(OCC)Oc1ccc(S(C)=O)cc1` (stereo not drawn): the AC50 was 7.06 µM (active).
In the case of `CCC1(c2ccc(N)cc2)CCC(=O)NC1=O` (stereo not drawn), the compound was called inactive.
Same read-out and setting: for `CCCCCCCCC(=O)NCc1ccc(O)c(OC)c1` the value was “inactive”; for `CC(C)(c1ccc(OCC2CO2)cc1)c1ccc(OCC2CO2)cc1` (stereo not drawn), “inactive”; for `CN(C)P(=O)(N(C)C)N(C)C`, “inactive”.
Same read-out and setting: for `CCc1ccccc1N` the value was “inactive”.
On the same count and under the same terms, for `ClC1(Cl)C2(Cl)C3(Cl)C4(Cl)C(Cl)(Cl)C5(Cl)C3(Cl)C1(Cl)C5(Cl)C24Cl` (stereo not drawn) the value was “inactive”; for `Nc1cccc2ccccc12`, “inactive”.
For `CC(=O)C(Cl)C(=O)N(C)C` (stereo not drawn), the call was inactive.
For `ClC(Cl)=C(Cl)C(Cl)=C(Cl)Cl`, the compound was called inactive.
In the case of `O=C(Cc1ccccc1)c1ccccc1`, the AC50 is 27.8 µM (active).
In the case of `CCCCOCCOC(C)=O`, the compound was called inactive.
Regarding `CCC(=O)C(CC(C)N(C)C)(c1ccccc1)c1ccccc1` (stereo not drawn), the compound was called inactive.
For `Fc1ccc(C2(Cn3cncn3)OC2c2ccccc2Cl)cc1` (stereo not drawn), the AC50 was 2.24 µM (active).
For the compound `CCOC(=O)CP(=O)(OCC)OCC`, the compound was called inactive.
The same measure, in the same setting: in the case of `COC(=O)Cc1ccccc1` it was “inactive”; in that of `Oc1cccc2cccnc12`, “inactive”.
As for `O=S(=O)(c1ccc(Cl)cc1)c1ccc(Cl)cc1`, the AC50 was 7 µM (active).
In the case of `CC1(C)Cc2cccc(O)c2O1`, the result was inactive.
For the compound `CC1(C)CCC(Cc2ccc(Cl)cc2)C1(O)Cn1cncn1` (stereo not drawn), the AC50 was 1.84 µM (active).
As to `Nc1ccc(-c2ccc(N)c(Cl)c2)cc1Cl`, the AC50 was 13.2 µM (active).
For the compound `C1CCC(NC2CCCCC2)CC1`, the call was inactive.
`COP(=S)(OC)Oc1ccc(Sc2ccc(OP(=S)(OC)OC)cc2)cc1`: the AC50 was 4.45 µM (active).
Take `Cc1ccc(N)cc1Cl`: the compound was classed as inactive.
In the case of `CC(=O)C=C(C)C`, the outcome was inactive.
For `CCOP(OCC)OCC`, the outcome was inactive.
